Among all 69,000 compounds or so, about 8,600 (12%) showed an effect of 50% or more. The entries come from a sample that favours strong results as a whole.
The compounds below were run on Plasmodium berghei (assay: Screen against P. berghei liver stage (PbLuc), transformed with Luciferase, at 10uM). Details: tested at 10 uM.
Assay type: functional, HepG2

SMILES	INHIBITION
CCC=C(C)C(=O)N1CSCC1C(=O)N(C)CCc1ccncc1 (stereo not drawn)	-16.7%
CCc1c(C(=O)N2CCC(CC(N)=O)CC2)cnn1C(C)(C)C	47.1%
O=C(c1ccncc1F)N1CCCC1c1nc(-c2ccccc2)n[nH]1 (stereo not drawn)	16.8%
CS(=O)(=O)NCc1cnc2n1CCN(Cc1ccccn1)CC2	41.2%
CSC(C)(C)CNC(=O)NCc1cccc(-n2cncn2)c1	-17.9%
Cn1cc(Br)cc(NC(=O)Cc2cccs2)c1=O	53.3%
Cc1noc([C@@]23CCO[C@@H]2CCN(C(=O)c2ccsc2)C3)n1	-15.3%
Cn1cc(N2CCC3(CCCN(Cc4ccc(F)cc4)C3)C2=O)cn1 (stereo not drawn)	67.2%
COCCNC(=O)C[C@@H]1COC[C@H]2CN(C(=O)COC)C[C@@H]12	13.1%
CN(Cc1nc(Cc2ccccc2F)no1)CC1Cc2ccccc2O1 (stereo not drawn)	52%
Cc1ccccc1-n1cc(C2=CCN(CCN3CCOCC3)CC2)cn1	19.4%
O=C(CCCN1CCCCC1)NC(C(=O)O)c1ccc(Cl)cc1 (stereo not drawn)	6.11%
CC(=O)N1CCC(c2c(CN(C)C)cnc3cc(C)nn23)CC1	-0.8%
Cc1nc(-c2ccccc2C)n(CC(=O)NC2CCCC2)n1	7.27%
O=C(c1nsc(Cl)c1Cl)N1CCc2nc3sccc3c(=O)n2CC1	-14.1%
Cc1nnc(C(C)Nc2cccc(COCCc3ccccc3)c2)o1 (stereo not drawn)	19.7%
COc1ncccc1C(=O)N1C[C@@H]2COC[C@]2(CN(C)C)C1	-35.2%
CC(C)(C)C(=O)N1C[C@H](c2ccsc2)[C@H]2CN(C3CCCCC3)CC[C@H]21	50.8%
CCOc1ccccc1CNC(=O)N(CC)C(C)c1cccnc1 (stereo not drawn)	-1.25%
Cn1ccnc1CN1CCOC(Cn2cccn2)C1 (stereo not drawn)	7.08%
COc1ccc(OC)c(C(=O)N(C)Cc2nnc3ccccn23)c1	-35.7%
CC(C)c1ncc(CN2CCC(c3n[nH]cc3C(=O)N(C)C)C2)cn1 (stereo not drawn)	10.9%
CC(Cn1cccn1)NCc1nc(-c2ccsc2)no1 (stereo not drawn)	1.78%

SMILES	INHIBITION
COc1ccc(C(=O)N2C[C@@H](C)[C@@](C)(O)C2)cc1N1CCOCC1	-4.92%
COc1ccccc1C(=O)Nc1c(F)c(C(=O)NCCC(C)C)nn1C	57%
Cc1cc2cc(CNC3CCN(CC4CCOC4)CC3)oc2cc1C (stereo not drawn)	48.5%
CC(C)OCCCN(CC(=O)N1CCNCC1)C(=O)c1ccc(F)cc1	55.7%
Cc1nc(CCC(=O)NC2CCC2)cc(C2CCCNC2)n1 (stereo not drawn)	26.8%
O=C(c1c[nH]cn1)N1CCOCC2(C1)CN(c1ccccc1)C(=O)CO2 (stereo not drawn)	8.52%
COc1cc2c(cc1CNC(=O)C(C)n1ccnc1C(C)C)OCCO2 (stereo not drawn)	42.3%
CCOC(=O)[C@]12CCCN(Cc3nccs3)C[C@H]1CN(C(C)C)C2	76.4%
Cn1cc(C2CCCN2CCC(=O)N2CCc3sccc3C2)cn1 (stereo not drawn)	19.2%
Cc1cnn(C2CCCN(C(=O)c3cc[nH]n3)C2)c1 (stereo not drawn)	64.6%
CC(C)NC(=O)[C@@H]1CN(Cc2nccs2)C[C@H]2OCC[C@H]21	71.1%
COc1cccc(-c2noc(C3CCN(CC(N)=O)C3)n2)c1 (stereo not drawn)	41.2%
CCN1CC(COC(=O)c2ccc(Br)cc2F)CC1=O (stereo not drawn)	0.0459%
CN(Cc1ccco1)C(=O)Nc1ccc(=O)n(C)c1	60.1%
COc1c(C2CCCN2C(=O)c2ccc(N(C)C)nn2)c(C)nn1C (stereo not drawn)	-57.4%
Cc1nnc([C@@H]2C[C@H]3CN(C(=O)c4c(C)noc4C)C[C@H]3O2)[nH]1	12.7%
COCCC(Cc1cccc(Br)c1)C(=O)NCC(N)=O (stereo not drawn)	12.3%
CCn1ccnc1CN(C)C(=O)Cn1ccc2ccccc2c1=O	3.04%
COCC1CC2(CCNCC2)CN1Cc1csc(C)n1 (stereo not drawn)	-15.3%
O=C1CCc2cc(S(=O)(=O)NC(=O)c3ccc4c(c3)CCO4)ccc2N1	44.7%
Cc1ccoc1C(=O)N1C[C@H]2CCC[C@@]2(COCc2ccncc2)C1	41.8%
CCN1Cc2c(C(=O)NC)ncn2-c2ccccc2S1(=O)=O	45.1%
COc1ccccc1CN1CCc2c(nc(-c3ccccn3)[nH]c2=O)C1	25.6%

SMILES	INHIBITION
COc1ccc(C)cc1-n1cnnc1C1CCCN(C)C1 (stereo not drawn)	29.8%
Cc1ccc(C)c(OCc2cc(C(=O)N(C)CC(O)CO)no2)c1 (stereo not drawn)	10.4%
CCC(CNC(=O)c1cncc(Br)c1)N1CCc2ccccc2C1 (stereo not drawn)	66.3%
Cc1ncsc1CCN(C)C1CCN(c2ncnc3[nH]cnc23)CC1	50.8%
Cc1cc(C(=O)NCc2c(C)nn(C)c2C)nc(N2CCCC2)n1	-31.4%
O=C1NCC(C(=O)Nc2ccc(=O)n(Cc3ccccc3Cl)c2)N1 (stereo not drawn)	26.8%
Cc1cc(C(=O)N2CCOC(c3nc(C(C)C)n[nH]3)C2)no1 (stereo not drawn)	25.1%
COCC1COCCC12CCN(Cc1nccs1)CC2 (stereo not drawn)	22.6%
O=C(CN1CC(n2cccn2)C1)NCCCc1ccccc1	54.4%
COc1cccc2c(=O)n(Cc3ccnc(C)c3)cnc12	17.5%
CN1CCCC1c1ccnc2nccn12 (stereo not drawn)	19.9%
COCC(=O)Nc1ccc(Sc2nncn2C)c(Cl)c1	31.7%
COCc1cncc2c1CCN(Cc1cnn(C)c1)C2	-26.2%
N#Cc1c(CN2CCCCC2Cn2cncn2)cn2ccccc12 (stereo not drawn)	19.3%
Cc1cc(CNc2cc(-c3ccoc3C)nn2CCO)c(C)o1	43.7%
COc1cccc(N2CCN(Cc3ccc4[nH]ccc4c3)CC2=O)c1	10.2%
CC(C)CNC(=O)[C@H]1CCS(=O)(=O)[C@@H]2CN(CC(C)C)C[C@H]12	23.3%
CN1CCn2c(-c3ccccc3)cnc2C12CCN(CC1CC1)CC2	29.8%
CC(=O)N1CCN([C@@H]2CC[C@@H](N(C)C(=O)C3CCCCC3)[C@H]2O)CC1	39.7%
Cc1cc(C)c(NC(=O)Nc2cnn(CC(O)CN(C)C)c2)c(C)c1 (stereo not drawn)	35.4%
O=C(CN1CCCCC1)Nc1cc(C(F)(F)F)ccc1-n1cccc1	9%
CC1c2ncc(COCC3CCOCC3)n2CCN1C(=O)c1ccco1 (stereo not drawn)	47.2%

— ChEMBL document CHEMBL4513216, “Probing the Open Global Health Chemical Diversity Library for Multistage-Active Starting Points for Next-Generation Antimalarials” (ACS Infect Dis, 2020)
